In PubChem BioAssay (EPA / NIEHS):
Where a structure was tested more than once in an assay, its records may differ in their call. Calls of active or inactive are those of the source. Rule for the calls: active = hit-call score of the fitted dose curve at least 0.9, where 1 is the maximum; inactive = score below 0.9.

These molecules were tested against Hepatocyte nuclear factor 3-beta (Homo sapiens) (UniProt Q9Y261) (assay: ATG_FoxA2_CIS: Attagene CIS-FACTORIAL HepG2 Assay for human Forkhead box A2 (FOXA2) (AID 2282942)). Conditions: HepG2 cis-reporter transcription factor activity, 24 h; actives raise or lower the signal.
Chain of Hepatocyte nuclear factor 3-beta (Homo sapiens) (Q9Y261 whole entry, looked up): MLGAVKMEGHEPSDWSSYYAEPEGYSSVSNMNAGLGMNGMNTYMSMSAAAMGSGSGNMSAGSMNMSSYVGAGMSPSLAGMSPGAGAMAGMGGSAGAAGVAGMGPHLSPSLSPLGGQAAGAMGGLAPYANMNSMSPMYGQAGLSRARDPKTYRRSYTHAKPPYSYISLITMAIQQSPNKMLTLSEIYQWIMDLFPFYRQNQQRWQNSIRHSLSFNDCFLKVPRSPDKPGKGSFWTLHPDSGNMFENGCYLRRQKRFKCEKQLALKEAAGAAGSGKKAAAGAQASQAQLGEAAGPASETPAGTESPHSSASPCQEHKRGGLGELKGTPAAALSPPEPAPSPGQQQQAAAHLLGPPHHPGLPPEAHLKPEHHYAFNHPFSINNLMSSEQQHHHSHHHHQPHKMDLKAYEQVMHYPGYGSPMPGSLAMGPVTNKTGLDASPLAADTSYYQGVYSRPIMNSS
Experimental: ATG_CIS is a cell-based, multiplexed-readout assay that uses HepG2, a human liver cell line, with measurements taken at 24 hours after chemical dosing in a 24-well plate.ATG_FoxA2_CIS is one of 52 assay component(s) measured or calculated from the ATG_CIS assay. It is designed to make measurements of mRNA induction, a form of inducible reporter, as detected with fluorescence intensity signals by Reverse transcription polymerase chain reaction (RT-PCR) and Capillary electrophoresis technology.Data from the assay component ATG_FoxA2_CIS was analyzed into 1 assay endpoint. This assay endpoint, ATG_FoxA2_CIS, was analyzed with bidirectional fitting relative to DMSO as the negative control and baseline of activity. Using a type of inducible reporter, measures of mRNA for gain or loss-of-signal activity can be used to understand the reporter gene at the transcription factor-level as they relate to the gene FOXA2. Furthermore, this assay endpoint can be referred to as a primary readout, because this assay has produced multiple assay endpoints where this one serves a reporter gene function. To generalize the intended target to other relatable targets, this assay endpoint is annotated to the dna binding intended target family, where the subfamily is forkhead box protein.
Human liver HepG2 cells are transiently transfected with multiple reporter transcription units (MRTUs) in 6-well plates using FuGene 6 reagent (Roche; 3 ml FuGene/1 mg DNA). The MRTU constructs are regulated by a cis-regulating element (promoter). […] A major difference between the CIS and TRANS system is that in CIS activities of endogenous TFs are measured, whereas the TRANS assay evaluates changes in activities of exogenous, chimeric NR-Gal4 proteins. […] At the end of 24 hour incubation, total RNA was isolated using TriZol reagent (Invitrogen). The isolated RNA is then reverse-transcribed using oligo(dT) primer and Mo-MLV reverse transcriptase (Invitrogen) with DNAse I (Ambion) treatment for 30 min. The one-tenth of the produced cDNA was amplified by PCR using Taq DNA polymerase (Invitrogen) and two reporter sequence-specific primers. The PCR products were fluorescently labeled by primer extension with 6-arboxyfluorescein (6-FAM) 5'-labeled reporter sequence-specific primer (2 min at 95 C, 20 s at 68 C and 10 min at 72 C) and these products were digested with 5U of HpaI (New England Biolabs) for 2h at 37 C. The fragments were purified using Qiaquick PCR columns (Qiagen), analyzed on an ABI 3130xL genetic analyzer (Applied Biosystems) with peak positions identified by using a set of X-rhodamine (ROX)-labeled MapMarker1000 molecular weight standards (BioVentures). The raw capillary electrophoresis data was processed using Attagraph software (Attagene).

Compound | outcome | AC50
Cc1ccccc1CO[C@@H]1C[C@@]2(C(C)C)CC[C@]1(C)O2 | inactive | –
CCCCCCCCOC(=O)c1ccccc1C(=O)OCCCCCCCC | inactive | –
CC(C)C(=O)OCC(C)(C)C(OC(=O)C(C)C)C(C)C (stereo not given) | inactive | –
N#Cc1ccc(N(CC(N)=O)CC(F)(F)F)cc1C(F)(F)F | inactive | –
Nn1cnnc1 | inactive | –
COc1ccc(O)c(C(C)(C)C)c1 | inactive | –
Cc1ccc(O)c(C)c1 | inactive | –
OCC(O)CO | inactive | –
CCOCCOC(C)=O | inactive | –
Oc1ccc(C(c2ccc(O)cc2)(C(F)(F)F)C(F)(F)F)cc1 | inactive | –
CCCCCCCCCc1ccc(O)cc1 | inactive | –
c1cc2ccc3cccc4ccc(c1)c2c34 | inactive | –
COS(=O)(=O)OC | inactive | –
CCC(C)(CC)c1cc(NC(=O)c2c(OC)cccc2OC)on1 | inactive | –
Cc1ccccc1[N+](=O)[O-] | inactive | –
ClC1=C(Cl)[C@]2(Cl)[C@@H]3[C@@H]4C[C@@H]([C@H]5O[C@@H]45)[C@@H]3[C@@]1(Cl)C2(Cl)Cl | inactive | –
Cc1cc2c3c(c1)C(c1ccccc1)=N[C@@H](NC(=O)c1ccncc1)C(=O)N3CC2 | inactive | –
C[C@]12CCC(=O)C=C1CC[C@@H]1[C@@H]2CC[C@]2(C)C(=O)CC[C@@H]12 | inactive | –
Oc1c(Cl)c(Cl)c(Cl)c(Cl)c1Cl | inactive | –
Cc1cccc([N+](=O)[O-])c1 | inactive | –

Compound | outcome | AC50
Clc1ccc(C(Cl)(Cl)Cl)cc1 | inactive | –
CCCN(CCC)N=O | inactive | –
CN(C)c1nc(=O)n(C2CCCCC2)c(=O)n1C | inactive | –
CCCCCCCCCC[N+](C)(C)CCCCCCCCCC | inactive | –
Nc1ccc(-c2ccc(N)cc2)cc1 | inactive | –
O=S(=O)(O)C(F)(F)C(F)(F)C(F)(F)C(F)(F)C(F)(F)C(F)(F)F | inactive | –
O=C(O)C(F)(F)C(F)(F)C(F)(F)C(F)(F)C(F)(F)C(F)(F)C(F)(F)C(F)(F)F | inactive | –
c1ccc(-c2ccccc2)cc1 | inactive | –
ClC1=C(Cl)[C@]2(Cl)[C@@H]3[C@H]4C[C@H]([C@@H]5O[C@H]45)[C@@H]3[C@@]1(Cl)C2(Cl)Cl | inactive | –
O=C(N[C@H]1CN2CCC1CC2)c1cc2ccoc2cn1 | inactive | –
Cc1cc(O)ccc1Cl | inactive | –
C1CC2OC2CC1C1CO1 (stereo not given) | inactive | –
CCC(=O)O[C@H]1CC[C@H]2[C@@H]3CCC4=CC(=O)CC[C@]4(C)[C@H]3CC[C@]12C | inactive | 187 µM (active)
CC(C)(O)C(=O)Nc1ccc([N+](=O)[O-])c(C(F)(F)F)c1 | inactive | –
Sc1ccccc1 | inactive | –
O=S(=O)(O)C(F)(F)C(F)(F)C(F)(F)C(F)(F)F | inactive | –
Cc1ccccc1O | inactive | –
O=C(NC(=O)c1cc(F)c(F)cc1Cl)Nc1cc(F)ccc1N1CCC(C(=O)O)CC1 | inactive | –
O=C(NC(=O)c1c(F)cccc1F)Nc1cc(Cl)c(OC(F)(F)C(F)F)c(Cl)c1 | inactive | –
